Results as given in PubChem BioAssay (NCI).
About 83,000 compounds went through this panel and 20% of them were active in at least one assay; those are over-represented in the sample as a whole.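 48-hour exposure, single concentration, 96-well plates; percent growth endpoint where 0 means no net growth. Active: below 10.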 Values without a mark were called inactive. Calls of active or inactive are those of the source.

What follows are compounds tested on HL-60(TB) leukemia (assay: NCI-60 one-dose screen, 48 h (100 = growth as untreated, 0 = no growth, -100 = all killed)). Settings: 10 µM unless noted.
In the case of COc1ccc(-c2cnoc2-c2cc(OC)c3c(c2)OCCO3)cc1, the growth is reported as -27.4% (active). In the case of O=C(NCCCCCCNC(=O)OCc1ccc2c(Cl)cc(Cl)c(O)c2n1)OCc1ccc2c(Cl)cc(Cl)c(O)c2n1, the growth is reported as -46.2% (active). In the case of C#CCNC(=O)CC[C@]1(C)[C@H]2CC[C@@H]3[C@@H]([C@@](C)(O)CCC=C(C)C)CC[C@@]3(C)[C@]2(C)CC[C@H]1C(=C)C, the growth is reported as -41% [100 µM] (active). CCOC(=O)c1c(-c2ccc(Cl)cc2)c(C#N)c2c(C#N)c(N)nn2c1N showed a growth of 43.4%. With O=C(NCCCNC(=O)OCc1ccc2c(Br)cc(Br)c(O)c2n1)OCc1ccc2c(Br)cc(Br)c(O)c2n1 the growth was -25.4% (active). Cn1cc(-c2csc(-c3c[nH]c4ncccc34)n2)c2cc(F)cnc21 was tested, and the growth was 79.8%. With COc1ccc(-c2nc(SCC(C)C)nc(Nc3ccc([N+](=O)[O-])cc3)c2C#N)cc1 the growth was 90.5%. In the case of CCC(=O)OC1CCC2C3CCC(=O)OC3C(C)(CCC(=O)O)CC12C (stereo not drawn), the growth is reported as -23.2% (active). CN(C)CCN1C(=O)c2ccc3c4c(ccc(c24)C1=O)C(=O)N(CCN=C=S)C3=O was tested, and the growth was -51.1% (active). Cc1ccc(-c2cc(-c3ccccc3)n(-c3ccccc3)n2)cc1 showed a growth of 98.5%. Nc1nc2c(c3cnccc13)C(c1ccc(Cl)c(Cl)c1)Cc1cnccc1-2 (stereo not drawn) was tested, and the growth was -16.5% (active). Work on C/C(=N\NC(=O)CSc1nc2ccccc2c(=O)n1CCc1ccc(S(N)(=O)=O)cc1)c1ccc(Br)cc1 yielded a growth of 66.3%. CC(=O)N(CC(O)CO)c1c(I)c(C(=O)NCCO)c(I)c(C(=O)NCC(O)CO)c1I (stereo not drawn) showed a growth of 92.2%.
